According to the supplement of paper PMC6124720:
Where a name gives a salt, the structure may show the parent alone. A number with no mark means an inactive call.

test system: Pseudogymnoascus destructans 20631-21; experiment: growth activity index (DuctApe, 0 = no growth, 9 = maximal growth) (index 0-9); higher = more fungal growth (less inhibition), active = 0 or less; extreme values may be limits of the assay; conditions: concentration level (1-4, increasing; Biolog proprietary): 1; temperature: 13 °C; YPD
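Further: biolog Phenotype Microarray plates PM21–25, OD595 followed daily over 11 days, growth curves converted to index, mean of two independent experiments.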

Row | Structure (SMILES) | growth activity index
1 | CC(=O)OCC1=C(C(=O)O)N2C(=O)[C@@H](NC(=O)Cc3cccs3)[C@H]2SC1 [Cephalotin] (Biolog plate: PM22) | 5.67
2 | O=C([O-])c1ccccc1.[Na+] [Sodium Benzoate] (Biolog plate: PM24) | 4
3 | C[C@H]1c2cccc(O)c2C(=O)C2=C(O)[C@]3(O)C(=O)C(C(N)=O)=C(O)[C@@H](N(C)C)[C@@H]3[C@@H](O)[C@@H]21 [Doxycycline] (Biolog plate: PM23) | 4.67
4 | O.O=S(=O)([O-])[O-].O=S(=O)([O-])[O-].O=S(=O)([O-])[O-].[Al+3].[Al+3] [Aluminum sulfate] (Biolog plate: PM24) | 2
5 | CN(C)CCC=C1c2ccccc2CCc2ccccc21 [Amitriptyline] (Biolog plate: PM25) | 0 (active)
6 | NCCSCC(N)C(=O)O (centres undefined) [Thialysine] (Biolog plate: PM24) | 4
7 | O=S(O)(O)=S [Sodium Thiosulfate] (Biolog plate: PM23) | 5
8 | O=S(=O)([O-])[O-].[Cu+2] [Copper (II) sulfate] (Biolog plate: PM21) | 6
9 | Nc1[nH]c(=O)ncc1F [5-Fluorocytosine] (Biolog plate: PM25) | 5
10 | O=C([O-])CC(O)(CC(=O)[O-])C(=O)[O-].[Na+].[Na+].[Na+] [Citric acid Trisodium Salt] (Biolog plate: PM25) | 4
11 | CC(C)Cc1ccc(C(C)C(=O)O)cc1 (centres undefined) [Ibuprofen] (Biolog plate: PM25) | 4.33
12 | CSc1ccc2c(c1)N(CCC1CCCCN1C)c1ccccc1S2 (centres undefined) [Thioridazine] (Biolog plate: PM24) | 3.33
13 | NC(CO)C(=O)NO (racemic) [DL-Serine hydroxamate] (Biolog plate: PM22) | 4.33
14 | O=C([O-])c1ccccc1O.[Na+] [Sodium Salicylate] (Biolog plate: PM25) | 4.67
15 | O=C(O)C(O)C(O)C(=O)O (centres undefined) [Tartaric acid] (Biolog plate: PM25) | 3.33
16 | N=C(N)N [Guanidine hydrochloride] (Biolog plate: PM21) | 5.25
17 | COc1ccc2cc3[n+](cc2c1OC)CCc1cc2c(cc1-3)OCO2 [Berberine Chloride] (Biolog plate: PM24) | 4
18 | NC[C@H]1O[C@H](O[C@H]2[C@H](O)[C@@H](O[C@H]3O[C@H](CO)[C@@H](O)[C@H](N)[C@H]3O)[C@H](N)C[C@@H]2N)[C@H](O)[C@@H](O)[C@@H]1O [Kanamycin] (Biolog plate: PM25) | 5
19 | Nc1c2ccccc2nc2ccccc12 [9-Aminoacridine] (Biolog plate: PM24) | 5
20 | O=NO [Sodium Nitrite] (Biolog plate: PM23) | 4.33
21 | CCCCCCCC(=O)[O-].[Na+] [Sodium Caprylate] (Biolog plate: PM23) | 1
22 | c1ccc(-c2ccccn2)nc1 [2,2`-Dipyridyl] (Biolog plate: PM21) | 5
23 | O=C(O)CCC(=O)O [Succinic acid] (Biolog plate: PM25) | 3.33
24 | O=C(O)/C=C/C(=O)O [Fumaric acid] (Biolog plate: PM25) | 4.33
25 | O=C(O)/C=C/c1ccccc1 [Cinnamic acid] (Biolog plate: PM25) | 5
26 | CN1CCN(CCCN2c3ccccc3Sc3ccc(C(F)(F)F)cc32)CC1 [Trifluoperazine] (Biolog plate: PM21) | 0 (active)
27 | OB(O)O [Boric acid] (Biolog plate: PM22) | 5.33
28 | [Cl-].[Li+] [Lithium chloride] (Biolog plate: PM22) | 0 (active)
29 | C[C@@H]1[C@H](O)[C@@H](C)/C=C/C=C/C=C/C=C/C=C/C=C/C=C/[C@H](O[C@@H]2O[C@H](C)[C@@H](O)[C@H](N)[C@@H]2O)C[C@@H]2O[C@](O)(C[C@@H](O)C[C@@H](O)[C@H](O)CC[C@@H](O)C[C@@H](O)CC(=O)O[C@H]1C)C[C@H](O)[C@H]2C(=O)O [Amphotericin B] (Biolog plate: PM24) | 0 (active)
